Results on 5 compounds are retold here after PubChem BioAssay.

Experiment [1] in a line: rapamycin-like changes in RPL19A-GFP expression – cell-based, S. cerevisiae, multiplex flow cytometry, primary screen (AID 1862).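 Also: lower values mimic rapamycin by blocking the RPL19A rise seen in DMSO cells.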 The conditions noted are these: S. cerevisiae RPL19A-GFP strain, flow cytometry fluorescence, 3 h; at 10 µM; stronger effect = lower value.
Experiment [2] is described as follows: TOR pathway GLN3 branch reporter MEP2-GFP changes – S. cerevisiae, multiplex flow cytometry, primary screen (AID 1867;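 active = GFP response, as percent of the DMSO control, above the screen-wide mean plus 3 SD, about 139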;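 also: median GFP channel fluorescence of barcode-gated MEP2-GFP cells measured by flow cytometry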). The conditions noted are these: S. cerevisiae MEP2-GFP strain, 3 h, at 10 µM, stronger effect = higher value, 100% means same as DMSO wells.
Experiment [3] in a line: TOR pathway RTG branch CIT2 reporter changes – S. cerevisiae, GFP fusion, multiplex flow cytometry, primary screen (AID 1870;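 active = percent response above a set limit, the screen-wide mean plus 3 SD, cut at about 130% in these data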;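 also: barcoded CIT2-GFP strain pooled with four other GFP strains with rapamycin as positive control; median GFP fluorescence per well over plate mean of DMSO wells so 100% = DMSO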). The conditions noted are these: S. cerevisiae CIT2-GFP expression, 3 h, at 10 µM, stronger effect = higher value. (In general: Flow cytometry measures light scatter and fluorescence of single cells or particles in a stream.)
Experiment [4] can be described thus: TOR pathway LAP4-GFP level changes – S. cerevisiae, multiplex flow cytometry, primary screen (AID 1873;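 active = GFP signal, as percent of the solvent control, above the screen mean plus 3 SD, about 149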). The conditions noted are these: S. cerevisiae LAP4-GFP expression, 3 h, at 10 µM, stronger effect = higher value.
A short description of experiment [5]: yeast AGP1-GFP level changes, GLN3 branch – cell-based, multiplex flow cytometry, S. cerevisiae, primary screen (AID 1887;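 active = GFP signal above the screen-wide mean plus 3 SD, that is over about 124.5% of the solvent control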;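 also: AGP1-GFP fusion strain of S. cerevisiae within a five-strain barcoded multiplex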). The conditions noted are these: 3 h, at 10 µM, stronger effect = higher value.
Experiment [6] in a line: reduced mouse 2C T cell binding to pMHC/ICAM-1 vesicles – MLPCN validation set, flow cytometry, LFA-1/ICAM-1 modulator project, pilot screen (AID 2523;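 active = response below a set limit, under 55% cells CD8-positive and vesicle-bound, and CD8 cells' 90th-percentile brightness under 279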;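 as to vesicle binding response: mean PE anti-B7-1 fluorescence of CD8+ cells relative to row control; 100% = QL9-loaded vesicles with DMSO vehicle in the same plate row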). The conditions noted are these: 2C mouse CD8+ T cells, at 7 µM, stronger effect = lower value; double positive events: measured here: CD8+/vesicle+ event percentage.
The target of experiment [7] is Integrin beta-1 (Homo sapiens) + Integrin alpha-4 (Homo sapiens) (UniProt P13612+P05556). Put plainly: alpha4beta1 integrin LIBS antibody binding reduction – U937 cells, HUTS-21 mAb, flow cytometry, validation set, VLA-4 allosteric modulator project, pilot screen (AID 2674;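 active = inhibition above 50%, about 3 SD of the validation set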;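 also: antibody binding induced by the VLA-4 ligand LDV present at three times its Kd; 0% = LDV ligand with antibody and no compound and 100% = antibody without LDV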). The conditions noted are these: HUTS-21 LIBS mAb binding, at 6.7 µM, stronger effect = higher value, binding induced by LDV ligand.
Sequence of Integrin beta-1 (Homo sapiens) + Integrin alpha-4 (Homo sapiens) (P05556 whole entry, looked up): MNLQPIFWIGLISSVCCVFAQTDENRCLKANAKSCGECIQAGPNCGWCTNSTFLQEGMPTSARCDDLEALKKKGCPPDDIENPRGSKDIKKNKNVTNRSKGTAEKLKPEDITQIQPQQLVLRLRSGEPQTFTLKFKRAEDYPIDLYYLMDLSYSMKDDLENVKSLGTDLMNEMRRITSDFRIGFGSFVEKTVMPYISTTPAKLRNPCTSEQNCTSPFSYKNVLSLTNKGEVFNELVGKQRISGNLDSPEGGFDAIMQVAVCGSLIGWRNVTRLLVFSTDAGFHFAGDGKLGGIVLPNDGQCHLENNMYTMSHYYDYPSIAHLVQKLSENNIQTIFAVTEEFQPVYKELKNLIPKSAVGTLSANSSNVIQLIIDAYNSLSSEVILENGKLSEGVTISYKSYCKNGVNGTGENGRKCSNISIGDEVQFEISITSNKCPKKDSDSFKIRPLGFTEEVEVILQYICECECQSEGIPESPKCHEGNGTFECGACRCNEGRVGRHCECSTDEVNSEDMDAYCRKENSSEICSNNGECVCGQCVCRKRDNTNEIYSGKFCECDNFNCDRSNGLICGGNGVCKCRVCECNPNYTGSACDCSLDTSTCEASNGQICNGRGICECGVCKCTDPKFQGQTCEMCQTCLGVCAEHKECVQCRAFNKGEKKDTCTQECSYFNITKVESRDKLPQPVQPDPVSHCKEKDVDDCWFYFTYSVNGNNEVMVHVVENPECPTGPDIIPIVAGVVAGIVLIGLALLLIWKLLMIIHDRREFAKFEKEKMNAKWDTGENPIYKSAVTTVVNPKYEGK
Sequence of Integrin beta-1 (Homo sapiens) + Integrin alpha-4 (Homo sapiens) (P13612 whole entry, looked up): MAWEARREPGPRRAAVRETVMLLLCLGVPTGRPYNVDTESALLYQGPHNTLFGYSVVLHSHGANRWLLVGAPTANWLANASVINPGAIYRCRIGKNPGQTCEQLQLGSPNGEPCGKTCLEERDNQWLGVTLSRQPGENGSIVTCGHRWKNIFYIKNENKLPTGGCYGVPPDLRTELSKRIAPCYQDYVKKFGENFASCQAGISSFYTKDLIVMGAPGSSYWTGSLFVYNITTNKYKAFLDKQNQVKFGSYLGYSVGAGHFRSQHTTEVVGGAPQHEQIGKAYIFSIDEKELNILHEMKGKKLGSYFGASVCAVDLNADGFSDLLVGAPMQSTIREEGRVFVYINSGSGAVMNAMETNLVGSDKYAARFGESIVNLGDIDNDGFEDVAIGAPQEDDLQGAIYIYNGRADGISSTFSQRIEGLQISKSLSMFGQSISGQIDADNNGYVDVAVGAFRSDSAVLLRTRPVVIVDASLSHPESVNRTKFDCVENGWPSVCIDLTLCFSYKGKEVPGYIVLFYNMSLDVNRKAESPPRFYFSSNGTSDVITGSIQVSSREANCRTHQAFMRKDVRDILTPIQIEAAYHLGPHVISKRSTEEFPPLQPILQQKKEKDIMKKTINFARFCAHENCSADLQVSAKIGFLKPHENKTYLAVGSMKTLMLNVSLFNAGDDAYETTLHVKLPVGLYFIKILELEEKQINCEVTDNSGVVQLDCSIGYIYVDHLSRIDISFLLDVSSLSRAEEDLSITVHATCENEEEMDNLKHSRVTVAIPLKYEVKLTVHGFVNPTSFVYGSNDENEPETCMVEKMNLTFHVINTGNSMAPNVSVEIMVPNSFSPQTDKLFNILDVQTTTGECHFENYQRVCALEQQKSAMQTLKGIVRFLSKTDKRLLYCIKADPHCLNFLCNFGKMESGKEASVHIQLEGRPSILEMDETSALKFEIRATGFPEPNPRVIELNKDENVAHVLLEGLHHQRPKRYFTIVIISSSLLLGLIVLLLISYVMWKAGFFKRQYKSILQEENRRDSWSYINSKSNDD

Experiment [8] is described as follows: calorie-restriction mimetic ROS inhibitors, yeast – validation compound set, pilot screen (AID 2706;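 active = superoxide response below 65% of plate, a cut near 3 SD across the whole screen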;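 also: yeast exposed to compound for one week at 30 degrees C before staining; 100% = mean of all compound wells on the same plate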). The conditions noted are these: S. cerevisiae aging, superoxide DHE fluorescence; at 10 µM; stronger effect = lower value.
In experiment [9] the target is Beta-adrenergic receptor kinase 1 (Homo sapiens) (UniProt P25098). Kind of experiment: GRK2 binders displacing RNA aptamer, biochemical, validation, human GRK2, bead flow cytometry (AID 488806;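 active = aptamer binding inhibition above 30%, about 3 SD of noise from non-fluorescent compounds; inactive = inhibition at or below 30%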). The conditions noted are these: bead-bound GRK2, FAM-aptamer displacement, at 10 µM, stronger effect = higher value.
Sequence of Beta-adrenergic receptor kinase 1 (Homo sapiens) (P25098 whole entry, looked up): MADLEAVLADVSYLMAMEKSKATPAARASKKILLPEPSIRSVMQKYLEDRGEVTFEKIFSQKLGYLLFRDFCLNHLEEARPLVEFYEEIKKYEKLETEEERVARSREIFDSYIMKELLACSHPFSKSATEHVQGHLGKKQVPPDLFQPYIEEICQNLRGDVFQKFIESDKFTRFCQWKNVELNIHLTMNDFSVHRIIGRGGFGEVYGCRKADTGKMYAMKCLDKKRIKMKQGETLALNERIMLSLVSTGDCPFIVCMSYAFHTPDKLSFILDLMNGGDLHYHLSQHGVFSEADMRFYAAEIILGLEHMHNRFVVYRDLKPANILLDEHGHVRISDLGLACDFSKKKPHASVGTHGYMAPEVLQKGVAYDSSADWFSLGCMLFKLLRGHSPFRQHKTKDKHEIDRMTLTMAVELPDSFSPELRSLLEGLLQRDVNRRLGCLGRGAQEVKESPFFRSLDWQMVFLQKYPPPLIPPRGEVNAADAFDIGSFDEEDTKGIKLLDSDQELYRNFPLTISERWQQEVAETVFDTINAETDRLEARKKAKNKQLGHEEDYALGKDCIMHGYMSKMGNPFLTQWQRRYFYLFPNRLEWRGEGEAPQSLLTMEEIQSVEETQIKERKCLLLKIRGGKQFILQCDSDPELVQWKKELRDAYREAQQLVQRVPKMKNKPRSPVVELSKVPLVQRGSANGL
In experiment [10] the target is Beta-2 adrenergic receptor (Homo sapiens) (UniProt P07550). Put plainly: agonist-induced loss of surface beta2AR – cell-based, FAP fluorogen, flow cytometry, validation set, pilot screen (AID 504459;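 active = percent response above 42, roughly 3 SD of non-fluorescent test compounds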;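 also: agonist-driven loss of surface beta2AR via internalization measured by FAP dye flow cytometry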). The conditions noted are these: Am2.2-beta2AR cells, at 10 µM, stronger effect = higher value.
Sequence of Beta-2 adrenergic receptor (Homo sapiens) (P07550 whole entry, looked up): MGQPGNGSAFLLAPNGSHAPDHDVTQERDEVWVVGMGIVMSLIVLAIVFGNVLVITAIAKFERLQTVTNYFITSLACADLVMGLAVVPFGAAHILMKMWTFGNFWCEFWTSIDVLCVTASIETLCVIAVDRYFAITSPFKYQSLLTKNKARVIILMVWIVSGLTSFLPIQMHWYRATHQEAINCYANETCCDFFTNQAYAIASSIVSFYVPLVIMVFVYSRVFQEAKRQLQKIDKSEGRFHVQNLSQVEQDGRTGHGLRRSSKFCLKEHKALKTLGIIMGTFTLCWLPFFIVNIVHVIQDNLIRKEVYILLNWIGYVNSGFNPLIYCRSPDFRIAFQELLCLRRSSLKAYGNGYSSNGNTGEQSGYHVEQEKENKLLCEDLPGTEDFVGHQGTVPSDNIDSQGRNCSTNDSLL
Experiment [11] has as its target AP-2 complex subunit beta (Homo sapiens) (UniProt P63010). Kind of experiment: beta-arrestin/AP2 interaction blockers – biochemical, validation set, GST-AP2 beads, flow cytometry, pilot screen (AID 504541;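 active = inhibition above 54%, about 3 SD of non-fluorescent compounds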;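 also: AP2 carries R879A mutation and is captured from E. coli lysate; bead-bound FITC arrestin peptide fluorescence measuring arrestin peptide binding to AP2; 0% = DMSO wells and 100% = excess unlabeled arrestin peptide control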). The conditions noted are these: FITC arrestin peptide, at 10 µM, stronger effect = higher value, AP2 beta2 appendage fragment, R879A mutant.
Experiment [12] is described as follows: cytosolic pH regulators acting via V-ATPase – S. cerevisiae, pHLuorin, HTS validation (AID 504600; in the data active = response above about 15%;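 also: plate controls were DMSO for no effect and reference compound for full effect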). The conditions noted are these: V-ATPase proton transport, at 10 µM, stronger effect = higher value.
Experiment [13] concerns anti-desmoglein-3 scFv antibody binding to human DSG3. Put plainly: blockers of pathogenic pemphigus antibody–desmoglein-3 binding – biochemical, validation compound set, bead-based, flow cytometry, pilot screen (AID 588368;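 active = binding below the plate cutoff, the plate median minus 3 SD, with a reading above zero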;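 also: signal is the median channel fluorescence of bead-bound GFP antibody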). The conditions noted are these: Protein G beads, DSG3-Fc, scFv-GFP binding, at 10 µM, stronger effect = lower value.
A short description of experiment [14]: Nile Red efflux blockade in pump-expressing yeast – validation compound set, multiplex, phenotypic, pilot screen (AID 588506;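 active = efflux inhibition above 0.42, the validation set average plus 4 SD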;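 also: Nile Red retained in cells so higher fluorescence means more efflux inhibition; 0 = negative control wells and 1 = enniatin B 25 µM full block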). The conditions noted are these: S. cerevisiae pump-expressing triplex, Nile Red efflux flow cytometry; at 10 µM; stronger effect = higher value; the pumps come from Candida albicans.
For experiment [15], the target named is ATP-binding cassette sub-family B member 6 (Homo sapiens) (UniProt Q9NP58). Put plainly: blockers of ABCB6-driven porphyrin uptake – K562-ABCB6 cells, flow cytometry, validation set, pilot screen (AID 588550;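 active = inhibition above the screen-wide mean plus 3 SD, about 51%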;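 also: 0% = DMSO wells and 100% = benzethonium chloride 70 µM positive control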). The conditions noted are these: K562-ABCB6 porphyrin accumulation, 1 h, at 10 µM, stronger effect = higher value.
Sequence of ATP-binding cassette sub-family B member 6 (Homo sapiens) (Q9NP58 whole entry, looked up): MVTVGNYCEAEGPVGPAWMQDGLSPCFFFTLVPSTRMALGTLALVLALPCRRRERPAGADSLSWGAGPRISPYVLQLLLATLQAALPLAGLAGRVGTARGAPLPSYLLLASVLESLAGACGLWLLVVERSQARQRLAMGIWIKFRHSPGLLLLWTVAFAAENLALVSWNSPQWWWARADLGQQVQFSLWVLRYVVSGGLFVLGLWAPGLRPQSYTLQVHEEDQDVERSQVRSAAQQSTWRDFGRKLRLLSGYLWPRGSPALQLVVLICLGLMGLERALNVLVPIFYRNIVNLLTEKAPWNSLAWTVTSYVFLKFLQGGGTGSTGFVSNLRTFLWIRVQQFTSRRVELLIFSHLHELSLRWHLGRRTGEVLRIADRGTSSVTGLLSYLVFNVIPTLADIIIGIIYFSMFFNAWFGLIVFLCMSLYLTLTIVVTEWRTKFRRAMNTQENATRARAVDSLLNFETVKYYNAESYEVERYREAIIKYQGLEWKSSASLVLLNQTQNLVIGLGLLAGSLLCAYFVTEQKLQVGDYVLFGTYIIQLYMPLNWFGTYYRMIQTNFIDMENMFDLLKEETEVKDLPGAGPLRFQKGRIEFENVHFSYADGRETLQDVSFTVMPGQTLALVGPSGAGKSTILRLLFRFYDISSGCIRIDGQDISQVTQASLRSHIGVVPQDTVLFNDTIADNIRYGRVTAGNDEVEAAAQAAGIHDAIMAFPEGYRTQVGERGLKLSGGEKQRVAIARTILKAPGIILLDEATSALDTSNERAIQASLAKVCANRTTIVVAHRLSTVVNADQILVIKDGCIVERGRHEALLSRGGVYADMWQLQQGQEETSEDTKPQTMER
Experiment [16] in a line: AML differentiation inducers, ER-HoxA9 marrow cells – cell-based, GFP/MAC1 double positive, flow cytometry, validation set, primary screen (AID 588685;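 active = differentiation response of at least 50%, scaled between solvent and reference control, from cells with both markers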;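 also: compound exposure lasts four days before antibody staining and flow analysis; 0% = DMSO wells and 100% = 5 µM fulvestrant positive control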). The conditions noted are these: stronger effect = higher value, normalized: vehicle 0, fulvestrant 100.

In general, inhibition refers to the drop in the measured response relative to a control, in per cent.

Inconclusive results are not listed. The source made the active and inactive calls. Rule as the data show it, unless noted: active = percent of DMSO control GFP below about 86%; inactive = the rest, inconclusive results apart.

Sequence of AP-2 complex subunit beta (Homo sapiens) (P63010 whole entry, looked up, the tested form may be a part, one chain of several): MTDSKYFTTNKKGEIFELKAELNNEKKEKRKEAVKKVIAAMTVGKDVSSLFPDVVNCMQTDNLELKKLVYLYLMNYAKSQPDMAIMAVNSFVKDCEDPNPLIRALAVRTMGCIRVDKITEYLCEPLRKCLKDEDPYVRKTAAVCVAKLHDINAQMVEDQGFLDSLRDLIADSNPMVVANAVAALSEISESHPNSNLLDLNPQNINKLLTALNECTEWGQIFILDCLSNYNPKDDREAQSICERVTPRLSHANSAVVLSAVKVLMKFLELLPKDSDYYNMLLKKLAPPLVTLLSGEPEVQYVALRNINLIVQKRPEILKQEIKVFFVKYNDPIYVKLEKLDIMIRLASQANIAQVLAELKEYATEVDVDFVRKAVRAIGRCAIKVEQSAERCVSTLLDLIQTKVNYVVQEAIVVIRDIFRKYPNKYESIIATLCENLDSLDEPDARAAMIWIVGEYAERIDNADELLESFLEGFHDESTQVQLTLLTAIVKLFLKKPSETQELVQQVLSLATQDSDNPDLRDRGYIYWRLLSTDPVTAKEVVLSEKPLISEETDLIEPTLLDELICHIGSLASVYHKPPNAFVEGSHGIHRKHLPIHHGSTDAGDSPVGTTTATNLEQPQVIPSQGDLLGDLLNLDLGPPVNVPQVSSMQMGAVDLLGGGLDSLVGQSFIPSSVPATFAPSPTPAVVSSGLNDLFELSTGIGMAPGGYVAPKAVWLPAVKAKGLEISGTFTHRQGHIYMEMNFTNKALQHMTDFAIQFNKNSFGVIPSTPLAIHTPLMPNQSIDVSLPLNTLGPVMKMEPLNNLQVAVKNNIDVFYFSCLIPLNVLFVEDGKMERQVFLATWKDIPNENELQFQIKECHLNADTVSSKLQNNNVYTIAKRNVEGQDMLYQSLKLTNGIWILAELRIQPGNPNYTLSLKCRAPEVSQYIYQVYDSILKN

In the case of `NC(N)=N/N=C/c1c(Cl)cccc1Cl`, the percent of DMSO control GFP in experiment [1] is 102% (inactive). Moreover, the GFP response vs DMSO is 105% (inactive) in experiment [2] and 101% (inactive) in experiment [4]. For the same compound, the percent response of DMSO control in [3] was 105% (inactive). For the same compound, in experiment [5], the GFP response, % of DMSO was 108% (inactive). Further, in experiment [6], the double positive events was found to be 67.2%. The vesicle binding response in experiment [6] is 169% (inactive). In addition, the inhibition is -11.8% (inactive) in [7], 5.82% (inactive) in experiment [11] and -5% (inactive) in [15]. In experiment [8], the superoxide response (% of plate) was 81.5% (inactive). The aptamer binding inhibition in experiment [9] is -4% (inactive). Also, the values for the response in experiment [10] and in experiment [12] were -0.34% (inactive) and -3.91% (inactive), respectively. For the same compound, the binding (% of control) in experiment [13] is 99.4% (inactive). Also, in experiment [14], the efflux inhibition (fraction of control) is -0.085 (inactive). Also, the differentiation response in [16] was -13.3% (inactive).
For `O=C(c1ccc(Cl)cc1)C1CCCN(Cc2ccc(Oc3ncccn3)cc2)C1` (stereo not given), in experiment [1], the percent of DMSO control GFP is 108% (inactive). For the same compound, the GFP response vs DMSO in experiment [2] was 104% (inactive); in experiment [4], 87.2% (inactive). In experiment [3], the percent response of DMSO control was 106% (inactive). The GFP response, % of DMSO in [5] is 96.5% (inactive). In experiment [6], the double positive events was determined as 65.7%. In addition, in experiment [6], the vesicle binding response is 227% (inactive). The figures for the inhibition in experiment [7], in experiment [11] and in [15] were 24.4% (inactive), -1.25% (inactive) and 21% (inactive), respectively. For the same compound, the superoxide response (% of plate) in experiment [8] is 93.5% (inactive). Further, the aptamer binding inhibition in experiment [9] is 2% (inactive). Also, the response in experiment [10] was -3.98% (inactive); in experiment [12], 2.78% (inactive). Besides, the binding (% of control) in experiment [13] was 106% (inactive). The efflux inhibition (fraction of control) in experiment [14] was -0.12 (inactive). Moreover, in experiment [16], the differentiation response was -6.03% (inactive).
Consider `O=C(Cc1cccc2ccccc12)N1CC[C@@]2(O)CCCC[C@H]2C1`, for which the percent of DMSO control GFP in [1] was 92% (inactive). Also, the GFP response vs DMSO in experiment [2] is 138% (inactive); in experiment [4] it was 85.3% (inactive). The percent response of DMSO control in experiment [3] is 104% (inactive). In experiment [5], the GFP response, % of DMSO was 85% (inactive). Moreover, the double positive events in [6] worked out at 62%. Moreover, the vesicle binding response in experiment [6] was 252% (inactive). In addition, the results for the inhibition in [7], in [11] and in [15] were 10.3% (inactive), -11.6% (inactive) and 10% (inactive), respectively. The superoxide response (% of plate) in experiment [8] was 110% (inactive). In [9], the aptamer binding inhibition is 11% (inactive). For the same compound, the response in experiment [10] is 0.11% (inactive); in experiment [12] it was 2.02% (inactive). Further, the binding (% of control) in [13] was 105% (inactive). Besides, the efflux inhibition (fraction of control) in experiment [14] is -0.24 (inactive). Besides, the differentiation response in experiment [16] is -2.46% (inactive).
As to `CCN(CC)C(=O)c1sc(NC(=O)c2c(OC)cccc2OC)c(C#N)c1C`, the percent of DMSO control GFP in [1] was 101% (inactive). The GFP response vs DMSO in experiment [2] was 98.7% (inactive); in [4], 88.2% (inactive). Besides, the percent response of DMSO control in experiment [3] was 105% (inactive). For the same compound, in experiment [5], the GFP response, % of DMSO is 94.7% (inactive). In experiment [6], this compound gave a double positive events of 66.7%. Also, the vesicle binding response in experiment [6] is 229% (inactive). Further, the inhibition in experiment [7] is 1.59% (inactive); in experiment [11], -5.78% (inactive); in experiment [15], 14% (inactive). Besides, the superoxide response (% of plate) in experiment [8] is 95.2% (inactive). Besides, the aptamer binding inhibition in experiment [9] was 4% (inactive). For the same compound, the response in experiment [10] is -1.95% (inactive); in experiment [12] it was 12% (inactive). For the same compound, the binding (% of control) in experiment [13] is 97.3% (inactive). In addition, in experiment [14], the efflux inhibition (fraction of control) was -0.025 (inactive). Further, the differentiation response in experiment [16] is 5.67% (inactive).
Take `COC1CCN(C(=O)c2ccc(OC3CCN(Cc4ccccn4)CC3)cc2)CC1`: in experiment [1], the percent of DMSO control GFP was 104% (inactive). The GFP response vs DMSO in [2] is 109% (inactive); in experiment [4] it was 114% (inactive). The percent response of DMSO control in experiment [3] was 104% (inactive). In addition, the GFP response, % of DMSO in experiment [5] is 110% (inactive). Also, the double positive events in experiment [6] amounted to 65%. Moreover, the vesicle binding response in [6] is 133% (inactive). The results for the inhibition in [7], in [11] and in experiment [15] were 9.13% (inactive), 26.3% (inactive) and 8% (inactive), respectively. Moreover, the superoxide response (% of plate) in [8] is 89.2% (inactive). Moreover, the aptamer binding inhibition in experiment [9] is -2% (inactive). Besides, the response is -2.71% (inactive) in experiment [10] and -3.44% (inactive) in experiment [12]. In addition, the binding (% of control) in experiment [13] was 103% (inactive). The efflux inhibition (fraction of control) in experiment [14] is -0.17 (inactive). Further, the differentiation response in [16] was -2.4% (inactive).
